In PubChem BioAssay AID1159580 (chemical genetic matrix, 2015):
“And” between values parts separate entries of the source, which are not always exact repeats. Identical values can stand only once. Out of some 5,500 compounds screened, about 2,000 (36%) were called active. About 18% were inconclusive and are not listed. Rule as the data show it: active = normalized growth mostly below about 0.91 (no sharp cut-off); inconclusive = no clear call, values can overlap the other calls; inactive = mostly above about 0.92. Some of the results follow.

Test: chemical genetic growth profiling, strain panel (AID 1159580);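 also: tested at 20 µM; growth read once vehicle control cultures reached saturation at 30 °C; 1 = growth at the plate median or of vehicle wells; lower values mean less growth of the strain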
Conditions: S. cerevisiae deletion strains, growth OD

Measured: normalized growth

CC1=CCc2c(cc3oc(C)cc(=O)c3c2O)OC1
inactive: locus YAL021C, strain ccr4, stronger effect = lower value 0.991 | locus YAL026C, strain drs2, stronger effect = lower value 0.964 | locus YAL030W, strain snc1, stronger effect = lower value 0.972 | locus YBL061C, strain skt5, stronger effect = lower value 0.971 | locus YBR009C, strain hhf1, stronger effect = lower value 0.954 | locus YBR021W, strain FUR4, stronger effect = lower value 0.856 | locus YBR023C, strain chs3, stronger effect = lower value 0.977 | locus YBR171W, strain sec66, stronger effect = lower value 0.94 | locus YBR229C, strain ROT2, stronger effect = lower value 0.98 | locus YBR231C, strain swc5, stronger effect = lower value 0.966 | locus YBR279W, strain paf1, stronger effect = lower value 0.982 | locus YCL011C, strain gbp2, stronger effect = lower value 0.929 | locus YCL016C, strain dcc1, stronger effect = lower value 0.982 | locus YCL029C, strain bik1, stronger effect = lower value 0.951 | locus YCL061C, strain MRC1, stronger effect = lower value 0.954 | locus YCL069W, strain vba3, stronger effect = lower value 0.954 | locus YCR088W, strain abp1, stronger effect = lower value 0.961 | locus YDL005C, strain med2, stronger effect = lower value 1 | locus YDL035C, strain GPR1, stronger effect = lower value 0.863 | locus YDL040C, strain nat1, stronger effect = lower value 0.984 | locus YDL101C, strain DUN1, stronger effect = lower value 0.943 | locus YDL134C, strain PPH21, stronger effect = lower value 0.907 | locus YDL185W, strain tfp1, stronger effect = lower value 0.962 | locus YDR001C, strain nth1, stronger effect = lower value 0.949 | locus YDR069C, strain doa4, stronger effect = lower value 0.988 | locus YDR137W, strain rgp1, stronger effect = lower value 0.913 | locus YDR150W, strain NUM1, stronger effect = lower value 0.96 | locus YDR159W, strain sac3, stronger effect = lower value 1.02 | locus YDR297W, strain sur2, stronger effect = lower value 0.968 | locus YDR334W, strain swr1, stronger effect = lower value 0.965 | locus YDR335W, strain msn5, stronger effect = lower value 0.987 | locus YDR388W, stronger effect = lower value 0.957 | locus YDR392W, strain spt3, stronger effect = lower value 0.893 | locus YEL003W, strain gim4, stronger effect = lower value 0.929 | locus YEL037C, strain rad23, stronger effect = lower value 0.96 | locus YEL061C, strain CIN8 (second series), stronger effect = lower value 0.966 | locus YEL061C, strain CIN8, stronger effect = lower value 0.952 | locus YER015W, strain faa2, stronger effect = lower value 0.975 | locus YER016W, strain bim1, stronger effect = lower value 0.985 | locus YER110C, stronger effect = lower value 0.933 | locus YER111C, strain swi4, stronger effect = lower value 0.967 | locus YER155C, strain BEM2 (second series), stronger effect = lower value 0.867 | locus YER155C, strain BEM2, stronger effect = lower value 0.96 | locus YER167W, strain BCK2, stronger effect = lower value 0.924 | locus YFR010W, strain ubp6, stronger effect = lower value 0.953 | locus YGL078C, strain dbp3, stronger effect = lower value 0.944 | locus YGL086W, strain mad1, stronger effect = lower value 0.934 | locus YGL167C, strain pmr1, stronger effect = lower value 0.979 | locus YGL173C, strain kem1, stronger effect = lower value 0.959 | locus YGL227W, strain vid30, stronger effect = lower value 0.964 | locus YGL240W, strain doc1, stronger effect = lower value 0.951 | locus YGL248W, strain PDE1, stronger effect = lower value 0.901 | locus YGL253W, strain hxk2, stronger effect = lower value 0.987 | locus YHR013C, strain ard1, stronger effect = lower value 0.924 | locus YHR027C, strain rpn1, stronger effect = lower value 0.984 | locus YHR079C, strain IRE1, stronger effect = lower value 0.96 | locus YHR094C, strain hxt1, stronger effect = lower value 0.972 | locus YHR129C, strain ARP1, stronger effect = lower value 0.925 | locus YHR142W, strain chs7, stronger effect = lower value 0.888 | locus YHR200W, strain rpn10, stronger effect = lower value 0.921 | locus YIL073C, strain SPO22, stronger effect = lower value 0.909 | locus YIL125W, strain kgd1, stronger effect = lower value 0.964 | locus YIR030C, strain dcg1, stronger effect = lower value 0.969 | locus YJL092W, strain hpr5, stronger effect = lower value 0.956 | locus YJL095W, strain BCK1 (second series), stronger effect = lower value 0.98 | locus YJL115W, strain asf1, stronger effect = lower value 0.973 | locus YJL129C, strain trk1, stronger effect = lower value 0.912 | locus YJL134W, strain LCB3, stronger effect = lower value 0.978 | locus YJL154C, strain vps35, stronger effect = lower value 0.956 | locus YJL164C, strain tpk1, stronger effect = lower value 0.952 | locus YJL166W, strain qcr8, stronger effect = lower value 0.983 | locus YJL168C, strain set2, stronger effect = lower value 0.968 | locus YJR066W, strain TOR1, stronger effect = lower value 0.915
active: locus YAL013W, strain DEP1, stronger effect = lower value 0.886 | locus YDL074C, strain BRE1, stronger effect = lower value 0.703 | locus YDL192W, strain arf1, stronger effect = lower value 0.901 | locus YDR101C, strain arx1, stronger effect = lower value 0.887 | locus YDR162C, strain NBP2, stronger effect = lower value 0.738 | locus YDR195W, strain ref2 1.2 [resistant] | locus YDR318W, strain mcm21, stronger effect = lower value 0.885 | locus YDR502C, strain sam2, stronger effect = lower value 0.86 | locus YGR078C, strain PAC10, stronger effect = lower value 0.785 | locus YGR135W, strain pre9, stronger effect = lower value 0.802 | locus YGR229C, strain SMI1, stronger effect = lower value 0.679 | locus YGR252W, strain gcn5, stronger effect = lower value 0.741 | locus YHR079C, strain IRE1 (second series), stronger effect = lower value 0.91 | locus YIL066C, strain RNR3, stronger effect = lower value 0.858 | locus YJL187C, strain SWE1 (second series), stronger effect = lower value 0.867 | locus YJR043C, strain POL32, stronger effect = lower value 0.792
0.756 (active) and 0.945 (inactive): locus YJL095W, strain BCK1, stronger effect = lower value
0.892 (active) and 0.959 (inactive): locus YHR030C, strain SLT2, stronger effect = lower value
